# Compound activity: PubChem BioAssay, Sanford-Burnham Center for Chemical Genomics
# Rows were chosen to be rich in hits. Some 31% of all compounds tested hit in one or more screens of this group.
# CYP2C19 activ: activators of human cytochrome P450 2C19 | recombinant CYP2C19, luciferin-H EGE luminescence; active compounds read high; 0 = fully inhibited enzyme, 1 = untreated enzyme | activation factor at 5 µM | P33261 | AID 1025 | 96,000 tested, under 10 active;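 active = activation factor of at least 2 at 5 µM in the primary screen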;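 note: 0 = wells with 2.5 mM tranylcypromine and 1 = vehicle-only wells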
# CYP2C19 inhib: blocks human cytochrome P450 2C19; CYP2C19 Supersomes, luciferin-H EGE luminescence, 30 min; inhibition, % at 5 µM; 96,000 tested, 21% active; P33261;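 active = CYP2C19 inhibition above a set limit at 5 µM in the primary screen, cut at about 50% in these data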;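 note: plate controls were negative control wells for no effect and 2.5 mM tranylcypromine positive control for full effect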
# PLAP act: human PLAP activation. purified PLAP enzyme, luminescent substrate read-out; active compounds read high. activation fold at 20 µM. 96,000 tested, 1.2% active. AID 696; in the data active = activation fold above about 2
# Target sequence (P05187 whole entry, looked up): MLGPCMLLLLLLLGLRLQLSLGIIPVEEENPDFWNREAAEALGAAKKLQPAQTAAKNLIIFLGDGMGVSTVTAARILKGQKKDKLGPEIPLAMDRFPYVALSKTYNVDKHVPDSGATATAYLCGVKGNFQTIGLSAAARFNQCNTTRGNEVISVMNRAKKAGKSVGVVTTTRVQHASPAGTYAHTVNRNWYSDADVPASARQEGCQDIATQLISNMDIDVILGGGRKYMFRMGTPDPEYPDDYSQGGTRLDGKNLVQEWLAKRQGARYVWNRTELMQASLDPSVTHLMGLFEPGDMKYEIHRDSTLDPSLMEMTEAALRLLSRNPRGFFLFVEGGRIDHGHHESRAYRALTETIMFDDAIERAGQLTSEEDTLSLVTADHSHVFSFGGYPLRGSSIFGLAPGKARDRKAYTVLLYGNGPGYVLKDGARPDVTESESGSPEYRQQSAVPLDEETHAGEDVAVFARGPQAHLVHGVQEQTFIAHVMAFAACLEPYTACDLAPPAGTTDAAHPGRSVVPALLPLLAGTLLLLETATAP
# CYP2C9 activ: activators of human CYP2C9 | recombinant CYP2C9, luciferin-H conversion, luminescence; active compounds read high; factor 1 = untreated enzyme, 0 = blocked | 96,000 tested, 1.4% active | activation factor at 5 µM | AID 1024;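 active = activation factor of 2 or more for CYP2C9 at a 5 µM dose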;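 note: 0 = sulfaphenazole-blocked wells and 1 = vehicle-only wells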
# CYP2C9 inhib: blocks human cytochrome P450 2C9 | P11712 | CYP2C9 Supersomes, luciferin-H conversion, luminescence | inhibition, % at 5 µM | 96,000 tested, 20% active;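 active = blocking of liver enzyme CYP2C9 beyond about 50% at 5 µM, limit read from the data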
# Numbers without * were called inactive.
SMILES,CYP2C19 activ,CYP2C19 inhib,PLAP act,CYP2C9 activ,CYP2C9 inhib
CNC(=O)c1ccccc1-c1ccccc1,1.1,-8.6,1,1.1,-14.4
CCN(CC)S(=O)(=O)c1ccc2[nH]cc(C(=O)NCCc3ccc(OC)c(OC)c3)c(=O)c2c1,0.4,56.8*,1.2,0.4,60.1*
CCOc1ccc(C2C(C(=O)OC)=C(C)N=C3SCCC(=O)N32)cc1OCC (stereo not given),0.9,12.4,1.4,0.7,25.5
COc1ccc(S(=O)(=O)N(C)Cc2cccs2)cc1Br,0,96.4*,0.6,1.4,-35.7
COc1ccccc1N=c1sc2ccccc2n1C,0.2,77.1*,1,0.6,42.5
COc1cc(NC(=O)C2CCC(CNc3c(N4CCCCC4)c(=O)c3=O)CC2)cc(OC)c1 (stereo not given),0.4,57.6*,1.4,0.4,62.0*
C(=N\N1CCN(C2c3ccccc3-c3ccccc32)CC1)/c1ccccn1,0.9,6.7,1.3,0.7,27.0
CCN1CCN(CC(=O)c2c[nH]c3ccc(C)cc23)CC1,1.2,-19.1,1,0.5,50.9*
CCN(CC)c1ccc(NC(=O)/C=C\c2ccccc2Cl)cc1,0.3,71.2*,0.7,2.3*,-125.0
Cc1cc(Cl)ccc1OCC(=O)OC(C)C(=O)NC(N)=O (stereo not given),0.6,44.9,1.1,1.1,-5.7
CC(C)NS(=O)(=O)c1ccc(OCC(=O)NCc2ccc3c(c2)OCO3)c(Cl)c1,0,97.4*,1.5,0.1,93.6*
Cn1c(SCC(=O)N2CCN(Cc3ccccc3)CC2)nnc1-c1ccncc1,1,1.9,1.4,0.9,12.8
CCCN(CCO)Cc1ccc(F)c(Br)c1,0.9,8.9,0.9,0.8,17.3
COc1ccccc1OCc1ccc(C(=O)NCC2CCCO2)o1 (stereo not given),0.7,28.5,1,0.8,20.0
CCCC1=C(C(=O)OCC)C(c2cc(Cl)cc(OC)c2OCc2ccccc2)NC(=O)N1 (stereo not given),0.5,50.4*,1,0.4,64.5*
CC(C)COC(=O)C1[C@H]2C(=O)N(Cc3cccs3)C[C@]23C=C[C@H]1O3 (stereo not given in full),0.6,41.3,1.4,1,-2.6
CCOC(=O)c1cccc(NC(=O)CSc2nnc(CNc3ccc(C)cc3)n2CC)c1,0.3,65.7*,1,0.3,70.2*
Cn1c(NCc2cccc(Br)c2)nc2ccccc21,0.5,54.4*,0.8,0.7,31.0
CC(C)OC(=O)NCN1C(=O)C2C3C=CC(C3)C2C1=O (stereo not given),1,-1.8,1.1,1,-4.9
CCOc1ccc(C(=O)C2CCN(CC(=O)Nc3ccccc3N3CCOCC3)CC2)cc1,0,99.1*,1.5,0,96.3*
Cc1ccc(S(=O)(=O)Cn2nnnc2C(c2ccccc2)N2CCN(c3ncccn3)CC2)cc1 (stereo not given),0,98.0*,1.7,0.1,93.5*
C/C(CC1CC(COCC(C)C)OC1=O)=N\Nc1nc(-c2ccccc2)cs1 (stereo not given),0.1,89.0*,1,0.3,72.0*
Cc1cccc(Cn2c(N(C)Cc3ccccc3)nc3c2c(=O)[nH]c(=O)n3C)c1,0.7,26.5,1,0.7,25.5
Cc1cc(OC(=O)c2ccc(Cl)cc2Cl)nc(C)n1,1.1,-6.1,1.1,1.1,-9.7
CC1CCN(S(=O)(=O)c2cccc(C(=O)Nc3nccs3)c2)CC1,0.9,12.4,1.2,0.9,13.7
SMILES,CYP2C19 activ,CYP2C19 inhib,PLAP act,CYP2C9 activ,CYP2C9 inhib
O=C(CSc1nc2ccccc2c(=O)n1NC(=O)Cc1ccccc1)NCc1ccccc1,0.5,46.1,0.9,0.1,92.8*
CCOC(=O)Cc1c(C)nc2c(-c3cccc(Br)c3)c[nH]n2c1=O,0.9,14.9,1.1,0.3,73.6*
CCN(CC)c1ccc(NC(=O)CN2C(=O)CSc3ncccc32)c(C)c1,1.2,-22.0,1,1.2,-15.7
CC(C)C(OC(=O)c1nsc(Cl)c1Cl)C(=O)NCc1ccc2c(c1)OCO2 (stereo not given),0.6,42.8,0.8,0.3,65.4*
Cc1cc(N2CCN(c3ccccc3)CC2)n2cc(-c3ccccc3)nc2n1,0.5,48.6,1.2,0.6,43.6
CCOC(=O)N1CCC(c2cc(=O)n3[nH]c(C)c(-c4ccc(F)cc4)c3n2)CC1,0.7,33.4,1.5,0.3,68.5*
COC(=O)C1CCCN1C(=O)c1cccs1 (stereo not given),0.8,17.4,0.8,0.8,15.6
Cn1c(=O)c2c(nc(CN3CCN(CCO)CC3)n2Cc2cccc3ccccc23)n(C)c1=O,0.6,41.3,1.9,0.7,34.6
CC1CN(C(=O)c2cc3c(=O)n4ccccc4nc3s2)CC(C)O1 (stereo not given),0.9,7.9,0.8,0.8,17.2
CN(C)CCNC(=O)c1cc2cc(Br)ccc2oc1=O,0.8,17.9,1.1,0.6,43.7
COc1cccc(-n2nc(C(=O)N3CC(C)CC(C)C3)c3ccccc3c2=O)c1 (stereo not given),0.5,46.9,1.3,0.4,58.4*
CCOC(=O)Cc1csc(NC(=O)c2cccs2)n1,0.1,88.3*,1.1,0.2,76.9*
Clc1ccccc1OCc1nnc(-c2ccccc2Br)o1,0.8,18.1,1.1,2.1*,-110.4
O=C(NCc1ccc(F)cc1)c1noc2c1CCCC2,0.8,18.5,1,0.9,14.9
O=C(NCCCN1CCCC1=O)c1ccc2c(c1)OCO2,1,-4.2,1.1,0.9,5.7
Cc1cccc(/C(N)=N/OC(=O)CCc2ccccc2)c1,0.8,21.4,0.9,0.5,53.9*
O=C(c1ccco1)N1CCN(C(=O)c2cc(-c3ccccc3)nc3ccccc23)CC1,1.1,-7.9,1.3,0.9,14.0
CCOc1ccccc1COC(=O)c1cccc(-n2cnnn2)c1,0.5,46.3,0.7,1.8,-76.0
COc1ccccc1-n1c(SCC(=O)N2CCCCC2)nnc1-c1ccccc1O,0.7,26.7,0.9,0.7,34.9
O=C(c1cccc(Br)c1)N1CCCC1,1.1,-12.6,0.9,1.1,-13.0
CCSc1c(C(=O)NC)ccc2c1C(=O)c1ccccc1C2=O,0.9,12.8,0.9,0.7,26.6
CCOC(=O)c1c(CN2CCOCC2)n(-c2ccccc2)c2cc(Br)c(O)c(CN(C)C)c12,0.6,41.9,1.5,0.6,37.8
C=CCn1c(SCC(=O)O)nnc1-c1cccc(Cl)c1,1.2,-17.3,0.9,1,-0.1
Cc1c(C#N)c(N)c(C(=O)c2ccccc2)n1Cc1ccccc1,0,99.3*,1.1,0.2,75.8*
Cc1cccc(-c2noc(CN(C(C)C)S(=O)(=O)c3ccc(F)cc3)n2)c1,0.7,26.7,1,1.1,-13.5
O=C(c1ccco1)N1CCN(S(=O)(=O)c2ccc(S(=O)(=O)NC3CCCCC3)cc2)CC1,0.9,11.1,1,0.6,44.6
CC12COC3(C(=O)Nc4nccs4)CC1CCC32C (stereo not given),0.4,59.6*,1,1,4.9
CCOC(=O)c1c(NS(=O)(=O)Cc2ccccc2)sc2c1CCCC2,0,98.8*,1.6,0,95.1*
Cc1ccccc1-c1nc(CN2CCC(C(=O)NCCCN3CC(C)CC(C)C3)CC2)c(C)o1 (stereo not given),1.1,-12.3,2*,1.1,-8.8
